Out of some 52,000 compounds screened, about 4,300 (8.3%) were called active. Shown is part of a subset that was picked to be rich in actives. Unmarked numbers belong to inactive results. No stated cut-off is given here; in the data, active means survival mostly below about 52% (no sharp cut-off); inactive means mostly above about 56%.
These molecules were tested on DeltatarO mutant (assay: S. aureus survival, RN4220 and DeltatarO strains – OD600, teichoic acid synthesis inhibitors, primary screen (AID 463173)). Conditions: S. aureus RN4220 wild type/DeltatarO growth, OD600, 18 h, active compounds read low, screened at 18.75 µg/mL (by protocol).

Row | Compound | survival
1 | CCOc1ccc(Nc2c(S(=O)(=O)c3ccccc3)cnc3ccccc23)cc1 | 38% (active)
2 | O=C(NCCc1ccncc1)Nc1c[nH]c2ccccc2c1=O | 89%
3 | O=C(CSc1nnc(-c2ccco2)o1)NC(c1ccccc1)c1ccccc1 | 61% (active)
4 | Cc1ccccc1OCCSc1nc2ccc(NC(=O)c3ccco3)cc2s1 | 25% (active)
5 | CCN(CC)c1nc(-c2ccc(C(C)(C)C)cc2)nc2ccccc12 | -1% (active)
6 | COc1ccc(C(=O)Nc2ccc(-c3nc4ncccc4o3)cc2C)cc1Br | 37% (active)
7 | CN(C)c1ccc(CN(Cc2ccco2)C(=O)COc2ccc(F)cc2)cc1 | 91%
8 | COc1ccccc1CNC(=O)Cn1nc(C)c2nn(-c3ccc(Cl)cc3)c(C)c2c1=O | 63%
9 | Cc1cc(C(=O)Nc2cccc(C)c2C)c2c(C)nn(-c3cccc(F)c3)c2n1 | 94%
10 | COc1cc(CN(C(=O)COc2ccc(F)cc2)c2ccccn2)cc(OC)c1OC | 81%
11 | COc1ccc(-c2nc3scc(CCNS(=O)(=O)c4cccs4)n3n2)cc1 | 6% (active)
12 | COc1ccc(Cn2c(C(=O)O)c(CNCc3cccs3)c3ccc(C)cc32)cc1 | 89%
13 | O=C1CCCc2cc(S(=O)(=O)NCC3CCC(C(=O)NCc4ccccc4Cl)CC3)ccc2N1 (centres undefined) | 71%
14 | COc1ccc(NS(=O)(=O)c2ccc3nc(-c4ccccc4)[nH]c3c2)cc1 | 72%
15 | COc1cccc2cc(-c3nc(Nc4cccc(C)c4)sc3C)c(=O)oc12 | 98%
16 | COc1ccc(-c2nc3n(n2)C(c2ccccc2OC)C(C(=O)Nc2cccnc2)=C(C)N3)cc1 (centres undefined) | 80%
17 | Cc1ccc2nc(Cl)c3cc(C(=O)NC4CCCCCC4)sc3c2c1 | 102%
18 | Cc1ccc(C)c(CN2CCC(CNC(=O)Cn3ncc4c([nH]c5ccccc54)c3=O)CC2)c1 | 70%
19 | Cc1ccccc1Cn1c(-c2cccs2)nc2ccccc21 | 19% (active)
20 | CC(C)NC(=O)CSc1nc2ccccc2c(=O)n1Cc1ccc(C(=O)NC(C)C)cc1 | 105%
21 | COc1cc(NC(=O)c2nc3ccccc3nc2N2CCCCC2)cc(OC)c1OC | 87%
22 | COc1ccc(S(=O)(=O)N(Cc2nc(-c3ccc(C)cc3)no2)C2CCCCC2)cc1 | 63%
23 | COc1ccc(CCNC(=O)CCn2c(=O)c3cccn3c3cccnc32)cc1OC | 82%
24 | CCOc1cccc(C(=O)N2CCC(c3nc4ccccc4s3)CC2)c1 | 75%

Row | Compound | survival
25 | COC(=O)c1sc(-c2ccccc2)cc1NC(=O)Nc1ccc(F)cc1 | 21% (active)
26 | O=c1c2oc3ccccc3c2n(Cc2ccc(F)cc2)c(=O)n1Cc1ccco1 | 71%
27 | NC(=O)c1cc(S(=O)(=O)NCC2CCC(C(=O)Nc3cccc(Cl)c3)CC2)cs1 (centres undefined) | 76%
28 | CC(C)C(NS(=O)(=O)c1ccccc1)C(C)C | 97%
29 | CCCCOc1ccc(Cn2c(=O)oc3ccc(C)cc32)cc1OC | 36% (active)
30 | COc1ccc(CCNC(=O)c2c(O)nc3ccccn3c2=O)cc1OC | 54%
31 | CCCSc1oc(-c2cccs2)nc1S(=O)(=O)c1ccc(C)cc1 | 41%
32 | Cc1cccc(-n2cnc3cc(C(=O)NC4CCCCCC4)ccc32)c1 | 106%
33 | CCOc1ccc(OCC)c(S(=O)(=O)n2cnc3cc(C)c(C)cc32)c1 | 104%
34 | CCN(CC)CCOC(=O)c1ccc(NC(=O)c2cc3cc(OC)ccc3oc2=O)cc1 | 73%
35 | Cc1ccc(S(=O)(=O)N2CCC(C(=O)NCc3ccccc3Cl)CC2)cc1 | 74%
36 | CCN1CCN(c2cc3c(cc2F)c(=O)c(S(=O)(=O)c2cc(C)cc(C)c2)cn3CC)CC1 | -1% (active)
37 | Cc1cccc(-c2nc(C)c(CCNC(=O)C(=O)Nc3ccc(C)c(C)c3)s2)c1 | 88%
38 | CC(C)(C)OC(=O)N1CCC(c2c(C(=O)N3CCN(c4ccccn4)CC3)cnn2-c2ccc(F)cc2F)CC1 | 79%
39 | O=C(CCNS(=O)(=O)c1ccc2c(c1)CCCC(=O)N2)NCc1ccccc1Cl | 87%
40 | COc1ccc(C2C=C(c3ccc(Cl)cc3)Nc3nc(-c4ccc(Cl)cc4)nn32)cc1 (centres undefined) | 38% (active)
41 | CCOC(=O)c1c(S(=O)(=O)N2CCCC(C(=O)Nc3cc(C)ccc3OC)C2)c(C)n(C)c1C (centres undefined) | 75%
42 | COc1ccc(CSC(=N)N)cc1Cl | 97%
43 | CCN1CCN(c2cc(C)c3cc(NC(=O)c4cccc(Cl)c4)ccc3n2)CC1 | 23% (active)
44 | COc1cccc(OCCCn2c(-c3ccc(Cl)cc3)nc3ccccc3c2=O)c1 | 61%
45 | Cc1ccc(C)c(NC(=O)C(Cc2ccccc2)n2cccc2)c1 (centres undefined) | 107%
46 | COc1ccc(CNc2nc(-c3ccc(OC)c(OC)c3)cc(C(F)(F)F)n2)cc1 | 11% (active)
47 | CCn1c(C(=O)N2CCC(C(=O)N3CCN(c4ccc(OC)cc4)CC3)CC2)cc2sccc21 | 49% (active)
48 | CCOc1ccc(NC(=O)CSc2nc3c([nH]c4ccccc43)c(=O)n2-c2cc(C)cc(C)c2)cc1 | 89%

Row | Compound | survival
49 | CCOC(=O)c1ccccc1NC(=O)N(Cc1ccc(C)cc1)Cc1cccn1-c1nnc(N2CCCC2=O)s1 | 118%
50 | Cn1c(=O)c2c(-c3ccccc3Cl)n(Cc3ccc(Cl)cc3)cc2n(C)c1=O | 60%
51 | O=C(CSc1nnnn1C1CCCC1)NCc1cccs1 | 103%
52 | COC(=O)c1ccccc1NC(=O)CSc1cc(-c2ccccc2)nc(C)n1 | 71%
53 | Cc1ccc(NS(=O)(=O)c2ccc3c(c2)NC(=O)C(C)C(=O)N3)cc1F (centres undefined) | 69%
54 | CN(C)c1ccc(C(CNS(=O)(=O)c2ccccc2)N2CCc3ccccc32)cc1 (centres undefined) | 99%
55 | CCOc1ccc(-n2c(SCC(=O)c3ccccc3)nc3c([nH]c4ccccc43)c2=O)cc1 | 131%
56 | Cc1ccc(S(=O)(=O)CCC(=O)N2CCN(c3nc4c(C)c(Cl)ccc4s3)CC2)cc1 | 72%
57 | CN(C)c1oc(-c2ccc(COc3ccccc3)o2)nc1C#N | 39% (active)
58 | CCn1c(=O)c2cc(C(=O)Nc3cc(C)c(Cl)cc3OC)sc2c2ccccc21 | 69%
59 | Cc1cc(C)cc(N2C(=O)CS(=O)(=O)C23C(=O)N(Cc2ccccc2)c2ccccc23)c1 (centres undefined) | 82%
60 | CCc1cccc(NC(=O)CSc2ncc3c(n2)-c2ccccc2N(Cc2ccccc2C)S3(=O)=O)c1 | 8% (active)
61 | CCCCCOc1ccc(Cn2c(=O)oc3ccccc32)cc1 | 124%
62 | Cc1nnc(N2CCCC(C(=O)NCCc3ccccc3)C2)c2nn(-c3ccccc3)c(C)c12 (centres undefined) | 94%
63 | COc1cc(OC)cc(C(=O)N2CCC(c3ccncc3)CC2)c1 | 89%
64 | CCOc1ccc(N(CC)S(=O)(=O)c2cc(Br)cc3c2N(C(C)=O)C(C)C3)cc1 (centres undefined) | 60%
65 | CC(=O)c1cc2c(cc1N/C(=N/S(=O)(=O)c1ccc(C)cc1)c1ccc(Cl)cc1)OCO2 | 37% (active)
66 | CCN1CCN(c2oc(-c3ccc(COc4ccc(C)cc4)o3)nc2C#N)CC1 | 38% (active)
67 | COc1ccc(OC)c(C(=O)CN2C(=O)N(c3ccc(C)cc3)S(=O)(=O)c3ccccc32)c1 | 89%
68 | CC1=Nc2cc(C(=O)NC3CCCC3)ccc2Sc2ccc(Br)cc21 | 57%
69 | CCOC(=O)c1ccc(NC(=O)c2cn(-c3ccccc3)nc2-c2ccc(Br)cc2)cc1 | 70%
70 | Cc1ccc(-n2nc(C)c3c(C(=O)Nc4ccccc4C(F)(F)F)cc(C)nc32)cc1 | 95%
71 | C=CCc1c(C)nc(SC)nc1Nc1ccc(C(=O)O)cc1 | 113%
72 | COc1ccc(C(=O)NCCc2sc(-c3cccc(F)c3)nc2C)cc1 | 67%

Row | Compound | survival
73 | Cc1cc(Nc2cccc(C(F)(F)F)c2)ncn1 | 54%
74 | CCc1ccc(OCCCSc2nc(-c3ccc(C(C)(C)C)cc3)nc3cc(=O)[nH]n23)cc1 | 80%
75 | CCC(=O)N1CCc2cc(S(=O)(=O)NC(Cc3ccccc3)C(=O)NCc3ccccc3)ccc21 (centres undefined) | 65%
76 | Cc1csc2nc(COC(=O)c3ccccc3NC(=O)c3cccc(Br)c3)cc(=O)n12 | 87%
77 | Cc1ccc(Cn2c(=O)n(CC3CCC(C(=O)N4CCOCC4)CC3)c(=O)c3sccc32)cc1 (centres undefined) | 75%
78 | Cn1cnnc1SCC(=O)O | 85%
79 | COc1ccccc1NC(=O)CSc1ccc(-c2sc(C)nc2C)nn1 | 92%
80 | CCN1CCN(C(c2ccccc2)c2c(O)cc(C)n(CCOC)c2=O)CC1 (centres undefined) | 84%
81 | CC1CCc2c(sc3nnn(CC(=O)Nc4ccccc4Cl)c(=O)c23)C1 (centres undefined) | 71%
82 | CCOC(=O)c1ccccc1NC(=O)N1CC(C)Oc2ccc(C)cc21 (centres undefined) | 50%
83 | CCOC(=O)c1cnc2ccc(OCC)cc2c1Nc1cc(Cl)c(OC)cc1OC | 51% (active)
84 | Cc1ccc(-c2nnc(Nc3ccc(O)cc3)c3ccccc23)cc1S(=O)(=O)NCC1CCCO1 (centres undefined) | 93%
85 | N#C/C(=C/c1ccc(Cl)cc1Cl)c1nc2ccccc2c(=O)[nH]1 | 70%
86 | Cc1cc(N(CCO)Cc2ccccc2)n2nc(-c3ccc(C(C)(C)C)cc3)nc2n1 | 48%
87 | CCc1ccccc1Nc1nc2cc(Cl)c(Cl)cc2nc1-n1nc(C)cc1C | 89%
88 | CCCCN(CC)C(=O)CSc1nc2n[nH]c(C)c2c(=N)n1-c1cccc(Cl)c1 | 17% (active)
89 | COc1ccc(Cl)cc1NC(=O)Cn1cnc2sc(C)c(S(=O)(=O)N3CCN(c4ccccc4OC)CC3)c2c1=O | 79%
90 | COc1ccc(Nc2ncnc3c2cnn3C)c(OC)c1 | 89%
91 | Cc1c2cnn(CC(=O)N3CCN(c4ccccc4)CC3)c(=O)c2c(C)n1Cc1ccc(F)cc1 | 67%
92 | COc1ccc(CNC(=O)c2cc(-c3ccc(Br)s3)nc3ccccc23)cc1 | 77%
93 | COC(=O)c1ccc2c(=O)n(CCCCCC(=O)N3CCN(c4cc(Cl)ccc4C)CC3)c(=O)[nH]c2c1 | 129%
94 | O=c1[nH]c2ccc(NCc3ccc(-c4ccccc4)o3)cc2[nH]1 | 86%
